Experimental data reported in PubChem BioAssay AID1159580 (chemical genetic matrix, 2015).
Where “and” joins values, the source holds several entries; their conditions need not be identical. Equal entries are not always repeated. About 2,000 (36%) of roughly 5,500 compounds were called active. Another 18% or so got no clear call; they are omitted. Cut-off read from the data, not from the text of the source: active = normalized growth mostly below about 0.91 (no sharp cut-off); inconclusive = no clear call, values can overlap the other calls; inactive = mostly above about 0.92. This is one part of the list.

Assay: chemical genetic growth profiling, strain panel (AID 1159580);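 note: tested at 20 µM; growth read once vehicle control cultures reached saturation at 30 °C; 1 = growth at the plate median or of vehicle wells; lower values mean less growth of the strain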
Details: S. cerevisiae deletion strains, growth OD

Measured: normalized growth

N[C@H](Cc1cc(I)c(Oc2ccc(O)c(I)c2)c(I)c1)C(=O)O
active: locus YBR009C, strain hhf1, active compounds read low 0.893 | locus YDR318W, strain mcm21, active compounds read low 0.917 | locus YJL095W, strain BCK1 (second series), active compounds read low 0.865 | locus YJL164C, strain tpk1, active compounds read low 0.911 | locus YJL166W, strain qcr8, active compounds read low 0.884
inactive: locus YAL013W, strain DEP1, active compounds read low 1.01 | locus YAL021C, strain ccr4, active compounds read low 1.03 | locus YAL026C, strain drs2, active compounds read low 0.982 | locus YAL030W, strain snc1, active compounds read low 1 | locus YBL061C, strain skt5, active compounds read low 0.994 | locus YBR021W, strain FUR4, active compounds read low 0.989 | locus YBR023C, strain chs3, active compounds read low 0.986 | locus YBR171W, strain sec66, active compounds read low 0.996 | locus YBR229C, strain ROT2, active compounds read low 1 | locus YBR231C, strain swc5, active compounds read low 1 | locus YBR279W, strain paf1, active compounds read low 0.991 | locus YCL011C, strain gbp2, active compounds read low 1 | locus YCL016C, strain dcc1, active compounds read low 0.981 | locus YCL029C, strain bik1, active compounds read low 1.01 | locus YCL061C, strain MRC1, active compounds read low 0.987 | locus YCL069W, strain vba3, active compounds read low 1 | locus YCR088W, strain abp1, active compounds read low 1 | locus YDL005C, strain med2, active compounds read low 1 | locus YDL035C, strain GPR1, active compounds read low 0.992 | locus YDL040C, strain nat1, active compounds read low 1.01 | locus YDL074C, strain BRE1, active compounds read low 0.939 | locus YDL101C, strain DUN1, active compounds read low 0.998 | locus YDL134C, strain PPH21, active compounds read low 1 | locus YDL185W, strain tfp1, active compounds read low 0.996 | locus YDL192W, strain arf1, active compounds read low 0.987 | locus YDR001C, strain nth1, active compounds read low 1.01 | locus YDR069C, strain doa4, active compounds read low 0.992 | locus YDR101C, strain arx1, active compounds read low 0.974 | locus YDR137W, strain rgp1, active compounds read low 0.985 | locus YDR150W, strain NUM1, active compounds read low 1.05 | locus YDR159W, strain sac3, active compounds read low 0.978 | locus YDR162C, strain NBP2, active compounds read low 0.999 | locus YDR195W, strain ref2 1 | locus YDR297W, strain sur2, active compounds read low 0.996 | locus YDR334W, strain swr1, active compounds read low 0.997 | locus YDR335W, strain msn5, active compounds read low 0.999 | locus YDR388W, active compounds read low 0.985 | locus YDR392W, strain spt3, active compounds read low 0.748 | locus YDR502C, strain sam2, active compounds read low 0.977 | locus YEL003W, strain gim4, active compounds read low 0.998 | locus YEL037C, strain rad23, active compounds read low 1 | locus YEL061C, strain CIN8 (second series), active compounds read low 1 | locus YEL061C, strain CIN8, active compounds read low 1.01 | locus YER015W, strain faa2, active compounds read low 1 | locus YER016W, strain bim1, active compounds read low 0.995 | locus YER110C, active compounds read low 1 | locus YER111C, strain swi4, active compounds read low 0.993 | locus YER155C, strain BEM2 (second series), active compounds read low 0.958 | locus YER155C, strain BEM2, active compounds read low 0.997 | locus YER167W, strain BCK2, active compounds read low 0.946 | locus YFR010W, strain ubp6, active compounds read low 0.997 | locus YGL078C, strain dbp3, active compounds read low 0.98 | locus YGL086W, strain mad1, active compounds read low 0.946 | locus YGL167C, strain pmr1, active compounds read low 1 | locus YGL173C, strain kem1, active compounds read low 0.952 | locus YGL227W, strain vid30, active compounds read low 0.993 | locus YGL240W, strain doc1, active compounds read low 0.973 | locus YGL248W, strain PDE1, active compounds read low 0.998 | locus YGL253W, strain hxk2, active compounds read low 0.981 | locus YGR078C, strain PAC10, active compounds read low 0.966 | locus YGR135W, strain pre9, active compounds read low 0.959 | locus YGR229C, strain SMI1, active compounds read low 0.981 | locus YGR252W, strain gcn5, active compounds read low 0.87 | locus YHR013C, strain ard1, active compounds read low 0.971 | locus YHR027C, strain rpn1, active compounds read low 0.997 | locus YHR030C, strain SLT2, active compounds read low 0.997 and 1.05 | locus YHR079C, strain IRE1 (second series), active compounds read low 0.999 | locus YHR079C, strain IRE1, active compounds read low 1.05 | locus YHR094C, strain hxt1, active compounds read low 0.999 | locus YHR129C, strain ARP1, active compounds read low 1 | locus YHR142W, strain chs7, active compounds read low 0.964 | locus YHR200W, strain rpn10, active compounds read low 0.992 | locus YIL066C, strain RNR3, active compounds read low 0.951 | locus YIL073C, strain SPO22, active compounds read low 0.967 | locus YIL125W, strain kgd1, active compounds read low 0.99 | locus YIR030C, strain dcg1, active compounds read low 0.993 | locus YJL092W, strain hpr5, active compounds read low 0.998 | locus YJL095W, strain BCK1, active compounds read low 0.964 and 1.04 | locus YJL115W, strain asf1, active compounds read low 0.998 | locus YJL129C, strain trk1, active compounds read low 0.97 | locus YJL134W, strain LCB3, active compounds read low 1 | locus YJL154C, strain vps35, active compounds read low 1 | locus YJL168C, strain set2, active compounds read low 0.996 | locus YJL187C, strain SWE1 (second series), active compounds read low 1.01 | locus YJL187C, strain SWE1, active compounds read low 1.01 | locus YJR043C, strain POL32, active compounds read low 0.996 | locus YJR066W, strain TOR1, active compounds read low 0.99
